Read-out in test [1]: Transforming growth factor beta 1 (TGFb1), TGFB1 (gene 7040)
Put plainly: BSK_KF3CT_TGFb1: BioMAP Diversity Plus: KF3CT Assay for Transforming growth factor beta 1 (TGFb1) Biomarker Activity (AID 2283072). To be noted: primary human keratinocytes with fibroblasts; actives raise or lower the signal. The essentials:
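Read-out: ELISA for TGF-b1 in keratinocyte/foreskin fibroblast human skin co-culture, 24 h after dosing; bidirectional curve fit vs DMSO baseline; gain or loss of signal scored.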

Read-out in test [2]: C-C motif chemokine 2 (Homo sapiens) (UniProt P13500)
Put plainly: BSK_KF3CT_MCP1: BioMAP Diversity Plus: KF3CT Assay for Monocyte Chemoattractant Protein 1 (MCP1/CCL2) Biomarker Activity (AID 2283073). The settings on record: primary human keratinocytes with fibroblasts; actives raise or lower the signal. The gist of the method:
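Keratinocytes and foreskin fibroblasts were co-cultured, dosed with chemical, and sampled 24 h later. MCP-1 was quantified by ELISA, and the endpoint was analyzed with bidirectional fitting using DMSO as negative control.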

Read-out in test [3]: Matrix Metallopeptidase 9 (MMP9), MMP9 (gene 4318)
Kind of test: BSK_KF3CT_MMP9: BioMAP Diversity Plus: KF3CT Assay for Matrix Metallopeptidase 9 (MMP9) Biomarker Activity (AID 2283074). To be noted: primary human keratinocytes with fibroblasts; actives raise or lower the signal. The essentials: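 MMP-9 quantified by ELISA after 24 h chemical treatment of primary human skin keratinocyte/fibroblast co-cultures; gain or loss fitted against DMSO, with parallel SRB staining (0.1% SRB, 560 nm) for overt cytotoxicity.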

Read-out in test [4]: urokinase plasminogen activator (uPA), PLAU (gene 5328)
Kind of test: BSK_KF3CT_uPA: BioMAP Diversity Plus: KF3CT Assay for urokinase plasminogen activator (uPA) Biomarker Activity (AID 2283075). To be noted: primary human keratinocytes with fibroblasts; actives raise or lower the signal. The gist of the method: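 ELISA read-out of uPA 24 h after dosing human skin keratinocytes co-cultured with foreskin fibroblasts. Signal change fitted both ways relative to DMSO; sulforhodamine B on parallel cultures marks overt cytotoxicity.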

Read-out in test [5]: CD40, CD40 (gene 958)
Put plainly: BSK_LPS_CD40: BioMAP Diversity Plus: LPS Assay for CD40 Biomarker Activity (AID 2283076). To be noted: primary human HUVEC with PBMC; actives raise or lower the signal. The essentials: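 CD40 signal, measured by ELISA, is fitted in both directions relative to DMSO vehicle. The system is an LPS-driven human vascular primary co-culture of endothelial cells and PBMC, sampled 24 h after compound addition.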

Read-out in test [6]: E-selectin (Homo sapiens) (UniProt P16581)
Kind of test: BSK_LPS_Eselectin: BioMAP Diversity Plus: LPS Assay for Eselectin Biomarker Activity (AID 2283077). To be noted: primary human HUVEC with PBMC; actives raise or lower the signal. The essentials: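 Signal of E-selectin, detected by ELISA, served as the endpoint; cells were umbilical vein endothelium with PBMC, read 24 h after treatment. DMSO defined baseline, and both increases and decreases were fitted.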

Read-out in test [7]: Interleukin-8 (IL8), CXCL8 (gene 3576)
Put plainly: BSK_LPS_IL8: BioMAP Diversity Plus: LPS Assay for Interleukin-8 (IL8) Biomarker Activity (AID 2283078). The settings on record: primary human HUVEC with PBMC; actives raise or lower the signal. The gist of the method: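 Endothelial cells and PBMC from human donors are co-cultured, treated with chemicals and LPS, then assayed for IL-8 by ELISA after 24 h. Parallel SRB staining (0.1% SRB after 10% TCA fixation, 560 nm) flags cytotoxicity.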

Test [8] can be described thus: BSK_LPS_SRB: Viability Assessment in the BioMAP Diversity Plus: LPS Assay (AID 2283079).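 Note: total protein by sulforhodamine B absorbance as a cytotoxicity measure; measured one day after compound addition; fitted in both directions against DMSO so loss or gain of signal counts.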 To be noted: primary human HUVEC with PBMC. The gist of the method: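 Overt cytotoxicity was gauged by sulforhodamine B total-protein staining in a primary human vascular endothelial and mononuclear cell co-culture 24 h post-dosing. Activity was fitted in both directions relative to DMSO.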

Read-out in test [9]: Interleukin-1 alpha (IL1a), IL1A (gene 3552)
Kind of test: BSK_LPS_IL1a: BioMAP Diversity Plus: LPS Assay for Interleukin-1 alpha (IL1a) Biomarker Activity (AID 2283080). To be noted: primary human HUVEC with PBMC; actives raise or lower the signal. The essentials: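 Measured: IL-1 alpha via ELISA at 24 h in LPS-activated human umbilical vein endothelium–PBMC co-culture. Baseline: DMSO, bidirectional fitting.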

Read-out in test [10]: Monocyte Chemoattractant Protein-1 (MCP1), CCL2 (gene 6347)
Kind of test: BSK_LPS_MCP1: BioMAP Diversity Plus: LPS Assay for Monocyte Chemoattractant Protein-1 (MCP1) Biomarker Activity (AID 2283081). To be noted: primary human HUVEC with PBMC; actives raise or lower the signal. The essentials: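 LPS-stimulated HUVEC/PBMC co-culture; chemical, 24 h; MCP-1 by ELISA; bidirectional fit vs DMSO; cytotoxicity via SRB (0.1% stain, 10% TCA fix, 560 nm) in parallel wells.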

Test [11] can be described thus: BSK_LPS_PGE2: BioMAP Diversity Plus: LPS Assay for Prostaglandin E2 (PGE2) Biomarker Activity (AID 2283082).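 For AC50: secreted prostaglandin E2 measured by ELISA in LPS-stimulated co-culture.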 The settings on record: primary human HUVEC with PBMC; actives raise or lower the signal. The gist of the method:
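ELISA read-out of PGE2 from human umbilical vein endothelial cells co-cultured with peripheral blood mononuclear cells under LPS, 24 h post-dose. Gain or loss of signal scored relative to DMSO baseline.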

Read-out in test [12]: Macrophage colony-stimulating factor (MCSF), CSF1 (gene 1435)
Kind of test: BSK_LPS_MCSF: BioMAP Diversity Plus: LPS Assay for Macrophage colony-stimulating factor (MCSF) Biomarker Activity (AID 2283083). The settings on record: primary human HUVEC with PBMC; actives raise or lower the signal. The gist of the method: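 Compound is added to a human vascular primary co-culture of umbilical vein endothelium and blood mononuclear cells. After 24 h, M-CSF is quantified by ELISA. Signal changes are fitted in both directions against DMSO.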

Read-out in test [13]: Tissue Factor, F3 (gene 2152)
Kind of test: BSK_LPS_TissueFactor: BioMAP Diversity Plus: LPS Assay for Tissue Factor Biomarker Activity (AID 2283084). The settings on record: primary human HUVEC with PBMC; actives raise or lower the signal. The essentials: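 In this co-culture system of umbilical vein endothelium with PBMC, stimulated with LPS, cell-surface CD142 is detected by ELISA at 24 h. Endpoint values derive from bidirectional fitting, DMSO serving as baseline.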

Read-out in test [14]: Tumor necrosis factor (Homo sapiens) (UniProt P01375)
Put plainly: BSK_LPS_TNFa: BioMAP Diversity Plus: LPS Assay for Tumour Necrosis Factor alpha (TNFa) Biomarker Activity (AID 2283085). The settings on record: primary human HUVEC with PBMC; actives raise or lower the signal. The gist of the method: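 HUVEC/PBMC co-culture, LPS-stimulated; 24 h post-dose; TNFa by ELISA; gain or loss of signal fitted bidirectionally vs DMSO baseline.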

Read-out in test [15]: Vascular cell adhesion molecule 1 (VCAM1), VCAM1 (gene 7412)
Kind of test: BSK_LPS_VCAM1: BioMAP Diversity Plus: LPS Assay for Vascular cell adhesion molecule 1 (VCAM1) Biomarker Activity (AID 2283086). The settings on record: primary human HUVEC with PBMC; actives raise or lower the signal. The essentials: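 ELISA read-out of VCAM-1 at 24 h post-dosing in an LPS-driven HUVEC/PBMC primary human co-culture; gain or loss of signal fitted bidirectionally against DMSO baseline. Cytotoxicity tracked in parallel cultures by SRB total-protein staining.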

Read-out in test [16]: CD40, CD40 (gene 958)
Kind of test: BSK_SAg_CD40: BioMAP Diversity Plus: SAg Assay for CD40 Biomarker Activity (AID 2283088). To be noted: primary human HUVEC with PBMC; actives raise or lower the signal. The gist of the method: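 Fluorescence ELISA read-out of CD40 from umbilical vein endothelium plus peripheral blood mononuclear cells, sampled 24 h after dosing. Values come from bidirectional curve fitting with DMSO as baseline.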

Read-out in another test: CD69, CD69 (gene 969)
Kind of test: BSK_SAg_CD69: BioMAP Diversity Plus: SAg Assay for CD69 Biomarker Activity (AID 2283089). The settings on record: primary human HUVEC with PBMC; actives raise or lower the signal. The gist of the method:
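ELISA, fluorescence read-out: CD69 on human umbilical vein endothelial cell + PBMC co-culture, 24 h post-dosing. Gain or loss of signal fitted bidirectionally against DMSO baseline.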

Read-out in test [17]: Monocyte Chemoattractant Protein-1 (MCP1), CCL2 (gene 6347)
Kind of test: BSK_SAg_MCP1: BioMAP Diversity Plus: SAg Assay for Monocyte Chemoattractant Protein-1 (MCP1) Biomarker Activity (AID 2283090). To be noted: primary human HUVEC with PBMC; actives raise or lower the signal. The gist of the method:
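Values derive from bidirectional fitting of ELISA-measured MCP1 against DMSO controls. Readings were taken 24 h after dosing human vascular endothelial cells co-cultured with peripheral blood mononuclear cells under superantigen stimulation.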

Read-out in test [18]: E-selectin (Homo sapiens) (UniProt P16581)
Kind of test: BSK_SAg_Eselectin: BioMAP Diversity Plus: SAg Assay for Eselectin Biomarker Activity (AID 2283091). The settings on record: primary human HUVEC with PBMC; actives raise or lower the signal. The gist of the method:
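Primary human endothelial cells and peripheral blood mononuclear cells were co-cultured and exposed to chemical for 24 hours. E-selectin levels were then quantified by ELISA, with bidirectional curve fitting normalised to DMSO controls.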

Read-out in a further test: CD38, CD38 (gene 952)
Kind of test: BSK_SAg_CD38: BioMAP Diversity Plus: SAg Assay for CD38 Biomarker Activity (AID 2283087). The settings on record: primary human HUVEC with PBMC; actives raise or lower the signal. The essentials: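 Measures CD38 on a human endothelial/PBMC co-culture driven by SEB and TSST-1, 24 h after compound exposure, using ELISA with fluorescence detection; DMSO defines baseline for bidirectional curve fitting.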

Calls of active or inactive are those of the source. Rule for the calls: active = hit-call score of the fitted dose curve at least 0.9, where 1 is the maximum; inactive = score below 0.9.

Our source for the outcome and AC50 values is PubChem BioAssay (EPA / NIEHS).

Chain of Tumor necrosis factor (Homo sapiens) (P01375 whole entry, looked up): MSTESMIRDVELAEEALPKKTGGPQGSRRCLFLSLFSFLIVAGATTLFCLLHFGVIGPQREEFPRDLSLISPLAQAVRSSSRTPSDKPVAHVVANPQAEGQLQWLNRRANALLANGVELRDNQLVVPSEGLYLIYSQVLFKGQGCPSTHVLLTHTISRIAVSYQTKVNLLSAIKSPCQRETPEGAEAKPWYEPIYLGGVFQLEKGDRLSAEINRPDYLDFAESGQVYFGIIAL
Chain of E-selectin (Homo sapiens) (P16581 whole entry, looked up): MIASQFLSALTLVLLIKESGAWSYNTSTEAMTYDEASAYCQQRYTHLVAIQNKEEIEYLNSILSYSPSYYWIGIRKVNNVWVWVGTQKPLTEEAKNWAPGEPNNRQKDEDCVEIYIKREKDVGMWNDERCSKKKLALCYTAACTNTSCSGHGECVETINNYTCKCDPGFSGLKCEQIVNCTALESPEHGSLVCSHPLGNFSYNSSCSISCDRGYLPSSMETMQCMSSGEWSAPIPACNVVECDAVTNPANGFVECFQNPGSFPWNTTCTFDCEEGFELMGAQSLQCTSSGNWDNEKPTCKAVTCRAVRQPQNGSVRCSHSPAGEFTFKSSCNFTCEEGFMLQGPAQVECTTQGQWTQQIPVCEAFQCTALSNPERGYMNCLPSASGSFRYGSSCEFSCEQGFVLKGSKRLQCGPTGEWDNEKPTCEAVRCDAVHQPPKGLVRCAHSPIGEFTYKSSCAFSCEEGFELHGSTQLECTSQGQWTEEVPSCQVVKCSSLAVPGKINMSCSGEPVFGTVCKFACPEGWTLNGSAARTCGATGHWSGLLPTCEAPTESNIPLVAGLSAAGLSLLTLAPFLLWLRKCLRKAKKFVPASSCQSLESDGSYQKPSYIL

In the case of `CC(C)Cc1ccc(C(C)C(=O)O)cc1` (stereo unspecified), the outcome in [1] is “inactive”; in test [2], “inactive”; in [3] it was “inactive”; in [4], “inactive”; with CD40, CD40 (gene 958) [5], “inactive”; in test [6], “inactive”. Further, the outcome in test [7], in [8], in [9], in test [10], in [12] and in test [13] was inactive. For the same compound, the outcome was “inactive” in [14]; “inactive” in test [15]; “inactive” with CD40, CD40 (gene 958) [16]; “inactive” in the test with CD69, CD69 (gene 969); “inactive” in test [17]; “inactive” in [18]. In [11], the AC50 – broadly, the concentration giving half of the maximal activity seen – was 0.897 µM (active).
Regarding `CC1(C)[C@H](C=C(Cl)Cl)[C@H]1C(=O)OCc1cccc(Oc2ccccc2)c1`, the outcome in [1] was “inactive”; in test [2], “inactive”; in [3], “inactive”; in [4], “inactive”; in the test with CD40, CD40 (gene 958) [5], “inactive”; in [6], “inactive”. Further, the outcome in test [7], in test [8], in test [9], in test [10], in [11] and in test [12] was inactive. The outcome in [13] is “inactive”; in [14], “inactive”; in [15], “inactive”; with CD40, CD40 (gene 958) [16], “inactive”; with CD69, CD69 (gene 969), “inactive”; in test [17], “inactive”. In addition, in [18], the outcome was inactive.
For the compound `O=C1OC2(c3ccc(O)cc3Oc3cc(O)ccc32)c2ccccc21`, the outcome in [1] is “inactive”; in [2], “inactive”; in [3] it was “inactive”; in test [4] it was “inactive”; in the test with CD40, CD40 (gene 958) [5], “inactive”; in [6] it was “inactive”. Moreover, the outcome in [7], in test [8], in test [9], in test [10], in [11] and in test [12] was inactive. Moreover, the outcome was “inactive” in [13]; “inactive” in test [14]; “inactive” in test [15]; “inactive” with CD38, CD38 (gene 952); “inactive” in the test with CD40, CD40 (gene 958) [16]; “inactive” with CD69, CD69 (gene 969). The outcome in test [17] and in test [18] was inactive.
Consider `CCCCCCCCCC(=O)OCC`, for which the AC50 in [1] was 32.2 µM (active); in [2], 13.3 µM (active); in test [18] it was 20 µM (active). Also, the outcome was “inactive” in test [3]; “inactive” in test [4]; “inactive” with CD40, CD40 (gene 958) [5]; “inactive” in [6]; “inactive” in test [7]; “inactive” in [8]. The result in test [9], in [10], in [11], in test [12], in [13] and in test [14] was inactive. In addition, the outcome was “inactive” in test [15]; “inactive” in the test with CD40, CD40 (gene 958) [16]; “inactive” in the test with CD69, CD69 (gene 969); “inactive” in [17].
With `CCOC(=O)C=Cc1ccccc1`, the outcome was “inactive” in [1]; “inactive” in test [2]; “inactive” in test [3]; “inactive” in test [4]; “inactive” with CD40, CD40 (gene 958) [5]; “inactive” in [6]. Further, the outcome in test [7], in [8], in [9], in test [10], in [11] and in [12] was inactive. Further, the outcome was “inactive” in [13]; “inactive” in test [14]; “inactive” in test [15]; “inactive” in the test with CD40, CD40 (gene 958) [16]; “inactive” with CD69, CD69 (gene 969); “inactive” in test [17]. Besides, the result in test [18] was inactive.
